# Screening data as filed in PubChem.
# In the library only some 19% were active in any assay of this set; here they are far more common.
# KB-3-1 tox = kills parental KB-3-1 adenocarcinoma cells. 400,000 compounds, 1.4% hits. Potency, µM (series often up to 46.1 µM), usual class: cytotoxic. KB-3-1 viability, CellTiter-Glo ATP luminescence, 72 h. AID 1347075; further: nearly all actives have a fitted effect of over 60% in size
#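 Cytotoxicity in the drug-sensitive parental line KB-3-1 was scored as loss of CellTiter-Glo luminescence following 72 h incubation with compound. Values come from curve fitting of normalized concentration-response data.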
# HT1080 IDH1KD tx = toxicity to HT-1080 IDH1 knockdown cells (counter line). HT-1080 IDH1 knockdown viability, ATP luminescence, 48 h. Potency, µM (series often up to 46.1 µM), for the others: top-dose activity, negative = toxicity, most hits filed as cytotoxic. 360,000 compounds, 2% hits. AID 686971;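 further: 0% = DMSO wells and -100% = cell-free medium wells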
#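 Knockdown cells (IDH1KD HT-1080) received compounds 2 h after plating at 750 cells/well and were kept 48 h at 37 °C in 5% FBS RPMI. A CellTiter-Glo luminescence read gave % activity for curve fitting.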
# KB-V1 MDR tox = kills drug-selected multidrug resistant KB-V1 cells; KB-V1 MDR cells viability, CellTiter-Glo, 72 h; Potency, µM (series often up to 46.1 µM), most hits filed as cytotoxic; 400,000 compounds, 3.4% hits; further: nearly all actives have a fitted effect of over 60% in size
#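 Readout: CellTiter-Glo luminescence, 10 min after addition. Cells: KB-V1 MDR subline, 72 h at 37 degrees C with compound. Analysis: corrected, normalized data fitted to concentration-effect curves.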
# DT40 TDP1 CPT = growth inhibition of DT40 Tdp1-/-;hTDP1 cells with camptothecin (screen for TDP1 inhibitors); AID 686979; 420,000 compounds, 12% hits; Potency, µM (series often up to 46.2 µM), for inactives: at the top dose activity change, negative = growth inhibition, usual class: inhibitors; chicken DT40 Tdp1-/-;hTDP1 cells + 20 nM CPT, ATP luminescence, 48 h; further: nearly all actives have a fitted effect of over 55% in size
#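 Chicken DT40 Tdp1-/- cells complemented with human TDP1, 400 cells/well, exposed to compounds plus 20 nM camptothecin for at least 48 h at 37 C; viability read as ATP content by CellTiter-Glo luminescence.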
# DT40 TDP1 no CPT = qHTS for Inhibitors of human tyrosyl-DNA phosphodiesterase 1 (TDP1): qHTS in cells in absence of CPT; AID 686978, 2013; 420,000 compounds, 15% hits; Potency, µM (top dose mostly 46.2 µM), inactives show at the highest dose activity change, negative = growth inhibition, hits mostly inhibitors; DT40 Tdp1-/- hTDP1 cells, no CPT, ATP luminescence, 48 h; further: nearly all actives have a fitted effect of over 55% in size
#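 Stably hTDP1-transfected Tdp1-null chicken DT40 cells were treated with library compounds minus camptothecin and grown for at least 48 hr at 37 °C, after which cellular ATP was quantified by luminescence.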
# HT1080-NT tox = kills 2HG-producing HT-1080-NT fibrosarcoma cells. HT-1080-NT fibrosarcoma viability, CellTiter-Glo ATP luminescence, 48 h. Potency, µM (titrated, usually from 46.1 µM), inactives show at the highest dose activity, negative = less viability, hits mostly cytotoxic. 360,000 compounds, 1.6% hits. AID 686970;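 further: NT is the 2HG producing partner of a matched IDH1 knockdown line; 0% = DMSO-treated cells and -100% = media-only wells without cells; nearly all actives have a fitted effect of over 55% in size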
#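 Fibrosarcoma NT cells, 750 per well in 5% FBS RPMI, were exposed to compound for 48 hours. Viability: CellTiter-Glo luminescence.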
# An asterisk follows results filed as active; i = inactive; ? = inconclusive; . = no result given; [ ] = remark or other dose. The call rests on the fitted dose curve; in most records, active means well fitted curve in the direction sought with a large enough effect; inconclusive means small, poorly fitted or top-dose-only effect, or another doubt; inactive means no such curve, though single readings can be large; an effect the other way counts as inactive or inconclusive. Unless noted, on the % scale 0 is the no-effect control and ±100 the full control effect; potency means the concentration at half of the fitted maximal effect.
SMILES,KB-3-1 tox,HT1080 IDH1KD tx,KB-V1 MDR tox,DT40 TDP1 CPT,DT40 TDP1 no CPT,HT1080-NT tox
COc1ccccc1CN(C)C(=O)c1cc(-c2cccs2)nc2ccccc12,?,?,?,?,16µM*,?
COc1ccc(CN2C[C@@H](CO)O[C@@H](n3cnc4c(NCc5ccncc5)ncnc43)C2)cc1,i,6%,i,-15%,5%,12%
C[C@H](NC(=O)c1nc[nH]c1C(=O)NC1CCN(C(=O)OC(C)(C)C)CC1)C(=O)OC(C)(C)C,i,-2%,i,18µM*,?,-2%
Cc1cc(NC(=O)COc2ccc3oc4ccccc4c3c2)no1,i,-8%,i,?,21µM*,-8%
COc1cc(C(=O)NCCC(=O)NC(C)CCc2ccccc2)cc(OC)c1OC (configuration not stated),i,26%,i,-5%,5%,17%
COc1ccc(CN2CCC(N(CCc3ccccc3)Cc3ccccc3)CC2)c(OC)c1,?,?,13µM*,23µM*,23µM*,?
CCCCCCCCCCCC(=O)OC[C@@H](O)C1OC[C@H](O)[C@H]1O (some centres not stated),.,.,.,7%,-15%,.
O=C(Nc1nc2c(s1)CCCC2)c1nn(Cc2ccccc2)c(=O)c2ccccc12,i,4%,i,?,23µM*,2%
CCN(C)c1ccc(/C=C/c2ccnc3ccccc23)cc1,i,.,?,11µM*,11µM*,.
O=C(NCc1ccco1)C1CCN(S(=O)(=O)c2cccc([N+](=O)[O-])c2)CC1,i,-7%,?,-8%,-1%,-7%
O=C(Nc1nc(-c2ccccn2)cs1)Nc1ccc(F)cc1F,i,?,i,4.6µM*,2.9µM*,?
C#CCOCCOCCOCCNc1nc(N2CCN(C(=O)[C@H]([C@@H](C)CC)n3cc([C@@H](N)CC(C)C)nn3)CC2)nc(N2CCN(C(=O)[C@H](Cc3cc4ccccc4[nH]3)n3cc([C@@H](N)Cc4ccc(O)cc4)nn3)CC2)n1,i,-6%,i,?,?,-21%
CCOC(=O)[C@]12CCCC=C1N(Cc1ccccc1)C(=O)[C@H](CC(=O)NCCCN1CCCC1=O)C2,i,26%,i,-3%,-2%,21%
C[C@@]12C(=O)N(Cc3ccc(F)cc3)CC(=O)N1[C@H]1c3cc(Cl)ccc3OC[C@@H]1[C@@H]2c1ccccc1,?,-11%,i,23µM*,18µM*,-8%
Cc1c(C(=O)Oc2cccc3cccnc23)oc2ccccc12,i,23µM*,i,?,?,23µM*
ON=C1c2ccccc2-c2cc(Br)ccc21,i,1%,?,7.3µM*,?,2%
CCCCN1C(=O)C(CC(=O)NC2CCCC2)CC(C(=O)N(C(C)C)C(C)C)=C1C (configuration not stated),i,-1%,i,-17%,?,10%
COc1ccc(-n2c(=S)[nH]c3cc(C(=O)Nc4ccc(F)cc4)ccc3c2=O)c(OC)c1,?,-25%,i,16µM*,?,-12%
COc1ccc(C)cc1NC(=O)n1ncc2cc(Cl)ccc21,i,-1%,i,-11%,6%,3%
CCN(Cc1ccccc1)C(=O)Cn1c(=O)n(-c2ccccc2)c(=O)c2c1c1cc(C)ccc1n2C,i,.,i,9.2µM*,3.7µM*,.
COc1ccc(-c2cc(C(F)(F)F)n3ncc(C(=O)NCc4ccco4)c3n2)cc1,i,0%,i,-17%,?,1%
CC(=O)NCCNc1nc2cc(-c3cccc(Cl)c3)sc2c(=O)n1C,i,-15%,i,-1%,-22%,-5%
O=C(CN1CCC(NC(=O)Nc2ccc(F)cc2)CC1)Nc1ccccc1[N+](=O)[O-],i,-9%,i,?,21µM*,-11%
CN(C(=O)c1cccc(Nc2ccc(-c3ccc4c(c3)OCCO4)nn2)c1)C1CCCCC1,?,15µM*,?,23µM*,23µM*,?
O=c1[nH]cnc2c1sc1nc(C(F)F)cc(-c3ccccc3)c12,?,-5%,12µM*,-21%,-24%,-9%
SMILES,KB-3-1 tox,HT1080 IDH1KD tx,KB-V1 MDR tox,DT40 TDP1 CPT,DT40 TDP1 no CPT,HT1080-NT tox
CC(=O)Nc1ccc(NS(=O)(=O)c2ccc(-c3cnc(C4CC4)o3)cc2)cc1,i,-6%,i,-26%,6%,-9%
O=C(O)c1cc([N+](=O)[O-])c(Sc2nc3ccccc3[nH]2)c([N+](=O)[O-])c1,i,3%,?,-18%,-15%,-13%
COc1ccc(CNC(=O)C2CCCN2c2nc(C)c3ccccc3n2)cc1 (configuration not stated),.,.,.,0%[9.04 µM],-21%,.
O=C1NNC(c2ccccc2)=N/C1=C\c1ccco1,i,-8%,i,-27%,?,-1%
CC1=NN(c2nc(-c3ccccc3)cs2)C(=O)C1N=Nc1ccccc1 (configuration not stated),i,2%,i,?,15µM*,16%
O=C(c1[nH]c(C(F)(F)F)nc1-c1ccccc1)N1CCc2c([nH]c3ccccc23)C1,5.8µM*,4.6µM*,i,5.8µM*,5.8µM*,?
Cc1ccc(N(CC(=O)Nc2ccc3c(c2)OCCO3)S(C)(=O)=O)cc1,i,0%,i,2%,-28%,13%
CCCOc1cccc(C(=O)Nc2ccc(-c3nc4ccccc4o3)cc2)c1,i,.,i,?,13µM*,.
CCOC(=O)[C@]12CCCC=C1N(Cc1cccc3ccccc13)C(=O)[C@H](CC(=O)NCc1cccs1)C2,?,?,16µM*,?,23µM*,?
Cc1ccc(CNC(=O)c2ccc3c(c2)c(C)c(C)n3Cc2ccccc2)o1,i,.,i,?,?,.
CC(C)Cc1ccc(C(C)C(=O)Nc2cccnc2)cc1 (configuration not stated),?,?,i,2.3µM*,3.7µM*,?
Cc1cccc2nc(COc3ccc4ccccc4c3Br)cn12,?,-10%,?,?,23µM*,-18%
Cc1c(C(=O)Nc2ccc(F)cc2)nnn1-c1cccc(C(F)(F)F)c1,i,-9%,?,7.3µM*,9.2µM*,-6%
Cc1cc(-c2n[nH]c(=S)n2/N=C/c2cc([N+](=O)[O-])ccc2Cl)n[nH]1,?,-19%,?,5.2µM*,18µM*,-19%
CCOc1ncccc1C(=O)Nc1cccc(C(=O)Nc2cccc(S(=O)(=O)CCO)c2)c1,i,-3%,i,?,7.3µM*,0%
COc1ccccc1NC(=O)Nc1cnccn1,?,14%,4.1µM*,-9%,-3%,14%
